Results: the supplement of paper PMC10849652
Targets with a hit are over-represented here; the source holds about 8,800 in all. About 0.5% of all pairs of compound and target were hits.

How the values were obtained:
Experiment in all cases: log2 fold change, soluble protein after heating vs DMSO (PISA); higher = thermal stabilisation; K562 lysate, 10 uM; active = over 0.2 and 3.5 SD of the protein, either way, in both replicates (recomputed)
erlotinib = compound: C#Cc1cccc(Nc2ncnc3cc(OCCOC)c(OCCOC)cc23)c1 [erlotinib]
Summary of the method: (§1)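 K562 pellets were dounce-homogenised in PBS pH 7.4 containing 1 mM MgCl2, and the crude extract, at 1 mg/mL protein, was exposed to 10 μM compound for 30 min. Aliquots were heated for 3 min across 48°C-58°C, pooled, brought to 0.5% NP-40 at 4°C and spun at 21,000xg for 90 min, with the supernatant taken as soluble protein. TMTpro 16plex LC-MS/MS with equalised channel sums quantified that protein. Values are log-two fold changes in thermal stability relative to solvent controls, taken from duplicates.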

[1] = compound: C/C(=N\NC(=O)C1=CC(=CC=C1)S(=O)(=O)N2CCOCC2)/C3=C(C=CC(=C3)Cl)O
Summary of the method: as §1

[2] = compound: C1=CC(=CC=C1C2=NC3=C(N2)C=C(C=C3)C(=O)N)OC4=CC=C(C=C4)Cl
Summary of the method: as §1

[3] = compound: C1=CC2=C(C=CC(=C2)/C=C\3/C(=O)NC(=NCC4=CC=CS4)S3)N=C1
Summary of the method: as §1

[4] = compound: C1=CC2=NC=CN=C2C=C1/C=C/3\C(=O)NC(=O)S3
Summary of the method: as §1

[5] = compound: C1=CC=C(C=C1)C2=NC(=C(N2)C3=CC=NC=C3)C4=CC(=C(C=C4)Cl)O
Summary of the method: as §1

[6] = compound: C1=CC=C2C(=C1)C3=NNC4=CC=CC(=C43)C2=O
Summary of the method: as §1

[7] = compound: C1CCN(C1)C(=O)NC2=CC=CC(=C2)NC3=NC=C(C(=N3)NCCC4=CN=CN4)Br
Summary of the method: as §1

[8] = compound: C1CN(CCC1(CC2=CC=C(C=C2)Cl)N)C3=NC=NC4=C3C=CN4
Summary of the method: as §1

IRAK-1-4 Inhibitor I = compound: C1COCCN1CCN2C3=CC=CC=C3N=C2NC(=O)C4=CC(=CC=C4)[N+](=O)[O-] [IRAK-1-4 Inhibitor I]
Summary of the method: as §1

Measured: log2 fold change

AKT2 (UniProt P31751)
inactive: erlotinib -0.011 | [1] 0.082 | [2] -0.013 | [3] -0.005 | [4] -0.022 | [5] -0.025 | [6] 0.009 | [7] -0.014 | [8] -0.017 | IRAK-1-4 Inhibitor I -0.045

ARMCX3 (UniProt Q9UH62)
inactive: erlotinib 0.023 | [1] -0.02 | [2] -0.005 | [3] 0.009 | [4] 0.033 | [5] -0.005 | [6] -0.043 | [7] -0.016 | [8] 0.064 | IRAK-1-4 Inhibitor I 0.03

ARHGEF2 (UniProt Q92974)
inactive: erlotinib -0.006 | [1] -0.041 | [2] -0.014 | [3] -0.017 | [4] 0.002 | [5] 0.039 | [6] -0.007 | [7] -0.051 | [8] -0.018 | IRAK-1-4 Inhibitor I -0.005

ANXA5 (UniProt P08758)
inactive: erlotinib -0.011 | [1] -0.001 | [2] -0.024 | [3] 0.014 | [4] -0.016 | [5] -0.023 | [6] 0.009 | [7] -0.003 | [8] -0.049 | IRAK-1-4 Inhibitor I -0.03

AGO4 (UniProt Q9HCK5)
inactive: erlotinib -0.038 | [1] -0.008 | [2] 0.031 | [3] -0.02 | [4] -0.031 | [5] 0.009 | [6] -0.015 | [7] 0.009 | [8] 0.016 | IRAK-1-4 Inhibitor I -0.009

ABHD16A (UniProt O95870)
inactive: erlotinib -0.009 | [1] -0.047 | [2] 0.03 | [3] 0.046 | [4] -0.042 | [5] 0.015 | [6] -0.016 | [7] 0.014 | [8] 0.064 | IRAK-1-4 Inhibitor I -0.006

ADAM17 (UniProt P78536)
inactive: erlotinib 0.021 | [1] -0.013 | [2] 0.017 | [3] 0.023 | [4] -0.023 | [5] 0.044 | [6] -0.115 | [7] 0.052 | [8] -0.093 | IRAK-1-4 Inhibitor I 0.04

ASB6 (UniProt Q9NWX5)
inactive: erlotinib 0.038 | [1] -0.311 | [2] 0.04 | [3] -0.094 | [4] -0.005 | [5] 0.06 | [6] 0.092 | [7] -0.053 | [8] 0.327 | IRAK-1-4 Inhibitor I 0.002

ARMC6 (UniProt Q6NXE6)
inactive: erlotinib 0.012 | [1] -0.026 | [2] -0.093 | [3] 0.022 | [4] 0.04 | [5] 0.006 | [6] -0.027 | [7] 0.021 | [8] -0.031 | IRAK-1-4 Inhibitor I -0.005

ACBD6 (UniProt Q9BR61)
inactive: erlotinib 0.013 | [1] -0.059 | [2] 0.029 | [3] 0.024 | [4] -0.032 | [5] -0.014 | [6] -0.075 | [7] -0.044 | [8] -0.01 | IRAK-1-4 Inhibitor I 0.019

AGL (UniProt P35573)
inactive: erlotinib 0.007 | [1] 0.002 | [2] 0.003 | [3] -0.021 | [4] -0.01 | [5] 0.008 | [6] -0.035 | [7] -0.017 | [8] -0.006 | IRAK-1-4 Inhibitor I 0.001

ACOX1 isoform 2 (UniProt Q15067)
inactive: erlotinib -0.01 | [1] -0.023 | [2] 0.007 | [3] 0.007 | [4] 0.01 | [5] 0.011 | [6] -0.017 | [7] -0.007 | [8] 0.024 | IRAK-1-4 Inhibitor I 0.081

ACLY (UniProt P53396)
Chain of UniProt P53396 (P53396 whole entry, looked up): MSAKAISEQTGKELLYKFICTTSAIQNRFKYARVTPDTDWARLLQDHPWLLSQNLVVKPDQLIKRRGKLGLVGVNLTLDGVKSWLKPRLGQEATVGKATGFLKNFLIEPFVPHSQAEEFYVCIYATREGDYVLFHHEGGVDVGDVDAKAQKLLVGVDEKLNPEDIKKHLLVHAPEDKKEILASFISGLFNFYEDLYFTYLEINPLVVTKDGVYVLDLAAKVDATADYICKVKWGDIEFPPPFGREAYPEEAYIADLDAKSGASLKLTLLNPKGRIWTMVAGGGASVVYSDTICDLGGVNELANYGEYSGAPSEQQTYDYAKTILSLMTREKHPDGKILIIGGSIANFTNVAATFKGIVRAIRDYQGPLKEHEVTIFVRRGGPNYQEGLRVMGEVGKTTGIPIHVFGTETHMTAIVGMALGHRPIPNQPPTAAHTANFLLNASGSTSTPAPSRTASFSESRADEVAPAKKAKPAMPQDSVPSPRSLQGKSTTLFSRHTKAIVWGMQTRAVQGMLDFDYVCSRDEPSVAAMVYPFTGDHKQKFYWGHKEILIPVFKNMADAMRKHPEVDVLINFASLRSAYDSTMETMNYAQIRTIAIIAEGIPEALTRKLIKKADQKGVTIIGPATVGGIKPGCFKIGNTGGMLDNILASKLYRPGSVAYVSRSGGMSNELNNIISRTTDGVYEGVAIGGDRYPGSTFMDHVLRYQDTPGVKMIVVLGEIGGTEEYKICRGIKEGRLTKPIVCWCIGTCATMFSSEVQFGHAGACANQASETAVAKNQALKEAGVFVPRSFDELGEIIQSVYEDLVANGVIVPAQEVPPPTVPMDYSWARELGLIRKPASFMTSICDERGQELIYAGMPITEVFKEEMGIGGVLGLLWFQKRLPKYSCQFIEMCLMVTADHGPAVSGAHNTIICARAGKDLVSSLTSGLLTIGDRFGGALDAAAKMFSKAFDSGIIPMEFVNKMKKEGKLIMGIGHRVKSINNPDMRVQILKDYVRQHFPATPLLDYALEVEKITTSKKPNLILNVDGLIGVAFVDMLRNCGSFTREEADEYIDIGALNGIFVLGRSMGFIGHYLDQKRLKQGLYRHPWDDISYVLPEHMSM
inactive: erlotinib -0.006 | [1] 0.037 | [2] -0.018 | [3] -0.013 | [4] -0.011 | [5] -0.016 | [6] -0.018 | [7] 0.002 | [8] 0.019 | IRAK-1-4 Inhibitor I -0.01

AKAP11 (UniProt Q9UKA4)
active: [6] -0.361
inactive: erlotinib 0.114 | [1] 0.232 | [2] 0.037 | [3] 0.095 | [4] 0.016 | [5] 0.059 | [7] -0.064 | [8] 0.017 | IRAK-1-4 Inhibitor I -0.071

ARAF (UniProt P10398)
inactive: erlotinib -0.002 | [1] -0.129 | [2] -0.018 | [3] 0.014 | [4] -0.046 | [5] 0.067 | [6] 0.03 | [7] 0.012 | [8] -0.049 | IRAK-1-4 Inhibitor I -0.02

ADK (UniProt P55263)
Chain of UniProt P55263 (P55263 whole entry, looked up): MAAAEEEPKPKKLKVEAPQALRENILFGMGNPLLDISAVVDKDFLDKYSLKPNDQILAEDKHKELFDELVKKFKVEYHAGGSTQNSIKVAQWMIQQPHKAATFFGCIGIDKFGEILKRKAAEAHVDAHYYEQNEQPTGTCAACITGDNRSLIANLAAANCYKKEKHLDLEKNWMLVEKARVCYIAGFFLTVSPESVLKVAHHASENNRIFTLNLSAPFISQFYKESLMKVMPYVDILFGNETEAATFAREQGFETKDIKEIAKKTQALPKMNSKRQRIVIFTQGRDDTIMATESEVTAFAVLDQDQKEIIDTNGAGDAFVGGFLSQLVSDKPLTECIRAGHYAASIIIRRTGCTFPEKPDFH
inactive: erlotinib 0.219 | [1] -0.024 | [2] -0.028 | [3] 0.132 | [4] -0.079 | [5] 0.047 | [6] 0.011 | [7] -0.049 | [8] 0.026 | IRAK-1-4 Inhibitor I 0.063

ACSL4 (UniProt O60488)
Chain of UniProt O60488 (O60488 whole entry, looked up): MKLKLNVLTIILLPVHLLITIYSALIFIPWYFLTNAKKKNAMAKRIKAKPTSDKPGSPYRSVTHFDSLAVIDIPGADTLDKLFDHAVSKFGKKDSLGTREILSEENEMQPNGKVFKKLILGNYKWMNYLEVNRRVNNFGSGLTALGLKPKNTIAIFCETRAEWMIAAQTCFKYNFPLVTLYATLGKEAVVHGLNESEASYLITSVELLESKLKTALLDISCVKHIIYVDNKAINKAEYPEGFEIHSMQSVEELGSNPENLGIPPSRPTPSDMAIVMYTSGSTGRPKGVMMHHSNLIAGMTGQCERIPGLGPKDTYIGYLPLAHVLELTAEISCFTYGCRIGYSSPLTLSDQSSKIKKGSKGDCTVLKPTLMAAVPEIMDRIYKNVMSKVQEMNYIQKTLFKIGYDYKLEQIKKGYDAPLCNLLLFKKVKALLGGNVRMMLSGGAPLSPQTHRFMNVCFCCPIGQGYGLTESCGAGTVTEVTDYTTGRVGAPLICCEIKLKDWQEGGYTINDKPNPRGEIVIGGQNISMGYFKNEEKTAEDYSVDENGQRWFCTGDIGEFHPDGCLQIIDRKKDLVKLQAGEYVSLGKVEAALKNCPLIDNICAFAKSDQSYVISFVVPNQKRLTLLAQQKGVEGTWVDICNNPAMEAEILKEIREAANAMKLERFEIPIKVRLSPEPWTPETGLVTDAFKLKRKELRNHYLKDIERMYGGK
inactive: erlotinib 0.004 | [1] -0.074 | [2] -0.053 | [3] 0.062 | [4] 0.022 | [5] -0.014 | [6] -0.032 | [7] -0.065 | [8] -0.007 | IRAK-1-4 Inhibitor I 0.04

ACTBL2 (UniProt Q562R1)
inactive: erlotinib -0.037 | [1] -0.163 | [2] 0.02 | [3] 0.043 | [4] 0.118 | [5] 0.004 | [6] 0.024 | [7] 0.064 | [8] 0.109 | IRAK-1-4 Inhibitor I -0.006

ASCC2 (UniProt Q9H1I8)
Chain of UniProt Q9H1I8 (Q9H1I8 whole entry, looked up): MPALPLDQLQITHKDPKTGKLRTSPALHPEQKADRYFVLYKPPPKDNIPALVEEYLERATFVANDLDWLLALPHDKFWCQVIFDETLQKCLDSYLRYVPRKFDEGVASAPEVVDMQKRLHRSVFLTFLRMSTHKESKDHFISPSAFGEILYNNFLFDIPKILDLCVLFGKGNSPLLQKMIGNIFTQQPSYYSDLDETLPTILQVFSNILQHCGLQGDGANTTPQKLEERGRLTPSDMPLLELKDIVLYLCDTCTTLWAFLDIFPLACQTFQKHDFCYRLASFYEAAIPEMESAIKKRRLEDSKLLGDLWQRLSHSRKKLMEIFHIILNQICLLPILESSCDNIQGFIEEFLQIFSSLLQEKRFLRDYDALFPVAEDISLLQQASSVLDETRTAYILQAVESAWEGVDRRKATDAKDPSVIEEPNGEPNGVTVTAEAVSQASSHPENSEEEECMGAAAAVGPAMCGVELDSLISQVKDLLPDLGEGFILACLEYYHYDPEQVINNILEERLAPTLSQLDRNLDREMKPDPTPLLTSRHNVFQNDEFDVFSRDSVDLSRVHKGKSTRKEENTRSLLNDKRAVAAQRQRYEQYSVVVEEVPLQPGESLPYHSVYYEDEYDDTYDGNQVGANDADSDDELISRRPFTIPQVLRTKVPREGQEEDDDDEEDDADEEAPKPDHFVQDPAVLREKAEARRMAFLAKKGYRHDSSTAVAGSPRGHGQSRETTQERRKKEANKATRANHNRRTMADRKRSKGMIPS
inactive: erlotinib 0.04 | [1] -0.106 | [2] -0.077 | [3] 0.083 | [4] 0.029 | [5] -0.016 | [6] -0.048 | [7] -0.054 | [8] 0.037 | IRAK-1-4 Inhibitor I -0.042

ACAT1, A0A5F9ZHJ0
inactive: [5] -0.128 | IRAK-1-4 Inhibitor I 0.075

ABRACL (UniProt Q9P1F3)
Chain of UniProt Q9P1F3 (Q9P1F3 whole entry, looked up): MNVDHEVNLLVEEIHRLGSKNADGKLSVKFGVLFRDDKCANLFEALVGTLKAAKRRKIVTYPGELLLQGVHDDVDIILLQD
inactive: erlotinib -0.013 | [2] 0.056 | [4] 0.103

ANKRD10 (UniProt Q9NXR5)
Chain of UniProt Q9NXR5 (Q9NXR5 whole entry, looked up): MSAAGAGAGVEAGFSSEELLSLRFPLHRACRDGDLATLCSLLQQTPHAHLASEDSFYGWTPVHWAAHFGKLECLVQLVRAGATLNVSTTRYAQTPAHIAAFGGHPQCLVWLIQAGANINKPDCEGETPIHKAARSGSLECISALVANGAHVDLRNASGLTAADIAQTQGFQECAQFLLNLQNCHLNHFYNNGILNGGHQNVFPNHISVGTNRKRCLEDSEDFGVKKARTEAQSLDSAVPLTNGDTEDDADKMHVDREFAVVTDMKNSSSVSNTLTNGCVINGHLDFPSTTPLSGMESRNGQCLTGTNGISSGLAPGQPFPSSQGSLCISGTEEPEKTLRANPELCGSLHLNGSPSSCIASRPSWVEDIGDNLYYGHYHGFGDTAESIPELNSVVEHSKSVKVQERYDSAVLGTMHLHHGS
inactive: erlotinib 0.023 | [1] 0.045 | [2] -0.041 | [3] 0.009 | [4] 0.055 | [5] 0.012 | [6] -0.066 | IRAK-1-4 Inhibitor I -0.059

AFF4 (UniProt Q9UHB7)
Chain of UniProt Q9UHB7 (Q9UHB7 whole entry, looked up): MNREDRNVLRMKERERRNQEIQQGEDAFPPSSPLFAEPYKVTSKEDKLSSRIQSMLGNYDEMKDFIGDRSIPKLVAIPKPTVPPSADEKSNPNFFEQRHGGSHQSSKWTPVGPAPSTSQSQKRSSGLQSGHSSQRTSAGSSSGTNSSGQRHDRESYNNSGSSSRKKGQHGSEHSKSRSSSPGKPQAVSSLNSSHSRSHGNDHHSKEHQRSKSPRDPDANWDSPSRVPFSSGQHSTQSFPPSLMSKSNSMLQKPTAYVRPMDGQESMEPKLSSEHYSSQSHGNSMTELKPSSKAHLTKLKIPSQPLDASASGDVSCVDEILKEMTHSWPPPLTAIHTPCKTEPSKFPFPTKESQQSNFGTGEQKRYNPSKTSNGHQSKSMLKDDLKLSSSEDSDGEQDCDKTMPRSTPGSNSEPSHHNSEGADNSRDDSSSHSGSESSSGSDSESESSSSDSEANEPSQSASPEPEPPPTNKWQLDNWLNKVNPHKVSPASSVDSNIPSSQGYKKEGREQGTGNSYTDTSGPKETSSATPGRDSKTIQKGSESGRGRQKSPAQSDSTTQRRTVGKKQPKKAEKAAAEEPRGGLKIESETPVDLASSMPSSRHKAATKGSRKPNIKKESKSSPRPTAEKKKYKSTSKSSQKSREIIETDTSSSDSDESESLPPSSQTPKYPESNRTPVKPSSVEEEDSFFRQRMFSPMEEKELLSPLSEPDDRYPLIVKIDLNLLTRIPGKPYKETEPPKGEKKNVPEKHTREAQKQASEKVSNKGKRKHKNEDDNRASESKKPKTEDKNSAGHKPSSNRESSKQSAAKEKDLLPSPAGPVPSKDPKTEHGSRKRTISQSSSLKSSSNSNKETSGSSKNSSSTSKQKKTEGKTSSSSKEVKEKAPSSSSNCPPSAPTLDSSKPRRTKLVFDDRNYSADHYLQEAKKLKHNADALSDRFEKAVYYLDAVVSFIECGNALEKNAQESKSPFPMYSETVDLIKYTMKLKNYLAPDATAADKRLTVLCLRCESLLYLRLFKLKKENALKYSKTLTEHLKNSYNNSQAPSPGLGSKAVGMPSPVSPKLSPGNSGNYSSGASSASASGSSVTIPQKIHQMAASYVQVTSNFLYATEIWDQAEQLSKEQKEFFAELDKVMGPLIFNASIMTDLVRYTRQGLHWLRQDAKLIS
inactive: erlotinib -0.003 | [1] -0.152 | [2] 0.007 | [3] -0.063 | [4] 0.021 | [5] 0.048 | [6] 0.003 | [7] 0.032 | [8] 0.016 | IRAK-1-4 Inhibitor I -0.031

AMDHD2 (UniProt Q9Y303)
Chain of UniProt Q9Y303 (Q9Y303 whole entry, looked up): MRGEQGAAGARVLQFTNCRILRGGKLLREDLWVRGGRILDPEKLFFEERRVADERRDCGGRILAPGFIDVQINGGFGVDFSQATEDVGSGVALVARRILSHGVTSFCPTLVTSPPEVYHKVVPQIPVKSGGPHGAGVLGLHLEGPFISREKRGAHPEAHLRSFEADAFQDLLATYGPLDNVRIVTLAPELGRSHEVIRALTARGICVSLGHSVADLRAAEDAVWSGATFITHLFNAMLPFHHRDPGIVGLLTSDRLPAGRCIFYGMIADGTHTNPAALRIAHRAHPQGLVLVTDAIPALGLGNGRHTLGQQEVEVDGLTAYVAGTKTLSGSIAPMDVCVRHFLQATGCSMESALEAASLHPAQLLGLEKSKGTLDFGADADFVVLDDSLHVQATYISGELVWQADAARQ
active: [1] -0.527
inactive: [3] 0.212 | [6] -0.391

ANP32E isoform 3 (UniProt Q9BTT0)
inactive: [1] -0.079 | [3] -0.002 | [4] -0.011 | [6] 0.012 | [7] 0.075 | [8] -0.01

AGPAT2 (UniProt O15120)
inactive: erlotinib -0.032 | [1] -0.064 | [2] 0.013 | [3] 0.245 | [5] -0.114 | [6] 0.024 | [7] -0.038 | [8] 0.069 | IRAK-1-4 Inhibitor I -0.027

AIF1L (UniProt Q9BQI0)
inactive: erlotinib -0.035 | [2] -0.008 | [4] -0.014 | [5] 0.012 | [7] 0.329 | [8] -0.008 | IRAK-1-4 Inhibitor I -0.049

AMDHD2 isoform 3 (UniProt Q9Y303)
inactive: erlotinib -0.013 | [1] -0.045 | [2] 0.06 | [3] -0.038 | [4] 0.028 | [5] -0.01 | [6] -0.003 | [7] 0.022 | [8] 0.044 | IRAK-1-4 Inhibitor I 0.018

AIP (UniProt O00170)
inactive: erlotinib -0.006 | [1] -0.032 | [2] -0.015 | [3] -0.004 | [4] -0.012 | [5] 0.018 | [6] 0.026 | [7] -0.002 | [8] 0.016 | IRAK-1-4 Inhibitor I -0.012

ACYP2 (UniProt P14621)
inactive: erlotinib -0.057 | [1] 0.256 | [2] 0.007 | [3] -0.176 | [4] 0.002 | [5] -0.049 | [6] -0.185 | IRAK-1-4 Inhibitor I -0.011

ANXA13 isoform 2 (UniProt P27216)
inactive: erlotinib -0.078 | [1] 0.111 | [2] -0.121 | [3] -0.019 | [4] -0.083 | [5] -0.029 | [6] 0.029 | IRAK-1-4 Inhibitor I -0.174

AIMP2 isoform 2 (UniProt Q13155)
inactive: [4] 0.056 | [5] 0.061 | IRAK-1-4 Inhibitor I 0.006

AP3D1 isoform 2 (UniProt O14617)
inactive: erlotinib 0.029 | [1] -0.082 | [2] -0.15 | [3] -0.162 | [6] -0.026
